# Assays:
# [1] = biological target: T1, Ephrin type-B receptor 1 (Homo sapiens) (UniProt P54762); details: at 10 µM
# T1 sequence (whole entry): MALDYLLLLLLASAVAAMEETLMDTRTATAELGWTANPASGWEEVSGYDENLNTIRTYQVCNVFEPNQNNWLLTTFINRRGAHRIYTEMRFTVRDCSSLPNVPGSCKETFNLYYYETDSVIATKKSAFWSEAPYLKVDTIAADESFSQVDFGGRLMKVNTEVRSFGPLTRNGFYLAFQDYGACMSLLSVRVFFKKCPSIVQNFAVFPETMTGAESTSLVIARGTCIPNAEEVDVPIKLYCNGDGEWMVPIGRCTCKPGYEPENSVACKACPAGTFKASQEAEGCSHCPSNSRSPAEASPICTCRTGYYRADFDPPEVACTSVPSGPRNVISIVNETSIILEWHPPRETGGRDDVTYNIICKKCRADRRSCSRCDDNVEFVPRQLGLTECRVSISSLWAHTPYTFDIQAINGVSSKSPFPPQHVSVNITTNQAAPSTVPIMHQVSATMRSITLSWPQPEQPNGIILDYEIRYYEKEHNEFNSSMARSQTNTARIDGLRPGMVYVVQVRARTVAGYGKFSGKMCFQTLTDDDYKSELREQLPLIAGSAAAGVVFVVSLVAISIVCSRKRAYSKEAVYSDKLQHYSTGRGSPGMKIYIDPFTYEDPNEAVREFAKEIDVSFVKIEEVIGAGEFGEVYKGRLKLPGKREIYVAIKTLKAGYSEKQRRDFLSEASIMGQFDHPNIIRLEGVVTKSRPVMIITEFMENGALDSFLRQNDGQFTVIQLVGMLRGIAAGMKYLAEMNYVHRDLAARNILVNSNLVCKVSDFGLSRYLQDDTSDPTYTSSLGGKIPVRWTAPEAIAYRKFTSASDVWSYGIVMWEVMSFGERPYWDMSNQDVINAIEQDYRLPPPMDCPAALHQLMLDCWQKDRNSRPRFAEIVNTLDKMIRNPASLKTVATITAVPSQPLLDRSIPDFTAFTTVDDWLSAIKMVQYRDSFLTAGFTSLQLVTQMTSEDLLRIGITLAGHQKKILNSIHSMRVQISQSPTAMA
# [2] = biological target: T2, Ephrin type-B receptor 2 (Homo sapiens) (UniProt P29323); details: at 1 µM
# T2 sequence (whole entry): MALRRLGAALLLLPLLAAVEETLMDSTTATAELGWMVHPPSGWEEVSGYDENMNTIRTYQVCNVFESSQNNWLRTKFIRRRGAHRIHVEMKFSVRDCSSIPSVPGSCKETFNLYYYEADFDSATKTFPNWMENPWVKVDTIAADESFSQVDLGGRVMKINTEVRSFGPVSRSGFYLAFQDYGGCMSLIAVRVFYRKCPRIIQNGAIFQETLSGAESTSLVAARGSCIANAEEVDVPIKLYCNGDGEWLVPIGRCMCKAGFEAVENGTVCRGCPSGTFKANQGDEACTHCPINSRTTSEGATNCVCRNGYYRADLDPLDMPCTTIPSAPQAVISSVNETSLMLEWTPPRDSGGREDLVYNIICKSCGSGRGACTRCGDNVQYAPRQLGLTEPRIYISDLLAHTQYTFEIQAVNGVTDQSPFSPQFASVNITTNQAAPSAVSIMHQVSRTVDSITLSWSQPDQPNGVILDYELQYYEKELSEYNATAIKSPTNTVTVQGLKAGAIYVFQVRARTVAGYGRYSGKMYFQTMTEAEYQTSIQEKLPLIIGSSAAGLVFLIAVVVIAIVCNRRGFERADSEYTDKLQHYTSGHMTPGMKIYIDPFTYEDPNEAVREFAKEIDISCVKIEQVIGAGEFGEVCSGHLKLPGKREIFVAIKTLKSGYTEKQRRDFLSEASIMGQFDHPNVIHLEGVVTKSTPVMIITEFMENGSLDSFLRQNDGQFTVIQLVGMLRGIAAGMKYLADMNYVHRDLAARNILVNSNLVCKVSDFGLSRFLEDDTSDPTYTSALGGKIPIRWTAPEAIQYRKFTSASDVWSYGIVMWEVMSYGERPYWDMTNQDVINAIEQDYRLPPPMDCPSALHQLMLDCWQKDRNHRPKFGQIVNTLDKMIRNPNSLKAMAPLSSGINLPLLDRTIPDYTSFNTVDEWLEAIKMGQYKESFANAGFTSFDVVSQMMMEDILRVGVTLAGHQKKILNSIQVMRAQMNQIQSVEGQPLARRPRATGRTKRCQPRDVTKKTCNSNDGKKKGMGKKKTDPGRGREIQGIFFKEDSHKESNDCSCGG
# [3] = biological target: T2, Ephrin type-B receptor 2 (Homo sapiens); details: at 10 µM
# [4] = biological target: T3, Ephrin type-B receptor 3 (Homo sapiens) (UniProt P54753); details: at 1 µM
# T3 sequence (whole entry): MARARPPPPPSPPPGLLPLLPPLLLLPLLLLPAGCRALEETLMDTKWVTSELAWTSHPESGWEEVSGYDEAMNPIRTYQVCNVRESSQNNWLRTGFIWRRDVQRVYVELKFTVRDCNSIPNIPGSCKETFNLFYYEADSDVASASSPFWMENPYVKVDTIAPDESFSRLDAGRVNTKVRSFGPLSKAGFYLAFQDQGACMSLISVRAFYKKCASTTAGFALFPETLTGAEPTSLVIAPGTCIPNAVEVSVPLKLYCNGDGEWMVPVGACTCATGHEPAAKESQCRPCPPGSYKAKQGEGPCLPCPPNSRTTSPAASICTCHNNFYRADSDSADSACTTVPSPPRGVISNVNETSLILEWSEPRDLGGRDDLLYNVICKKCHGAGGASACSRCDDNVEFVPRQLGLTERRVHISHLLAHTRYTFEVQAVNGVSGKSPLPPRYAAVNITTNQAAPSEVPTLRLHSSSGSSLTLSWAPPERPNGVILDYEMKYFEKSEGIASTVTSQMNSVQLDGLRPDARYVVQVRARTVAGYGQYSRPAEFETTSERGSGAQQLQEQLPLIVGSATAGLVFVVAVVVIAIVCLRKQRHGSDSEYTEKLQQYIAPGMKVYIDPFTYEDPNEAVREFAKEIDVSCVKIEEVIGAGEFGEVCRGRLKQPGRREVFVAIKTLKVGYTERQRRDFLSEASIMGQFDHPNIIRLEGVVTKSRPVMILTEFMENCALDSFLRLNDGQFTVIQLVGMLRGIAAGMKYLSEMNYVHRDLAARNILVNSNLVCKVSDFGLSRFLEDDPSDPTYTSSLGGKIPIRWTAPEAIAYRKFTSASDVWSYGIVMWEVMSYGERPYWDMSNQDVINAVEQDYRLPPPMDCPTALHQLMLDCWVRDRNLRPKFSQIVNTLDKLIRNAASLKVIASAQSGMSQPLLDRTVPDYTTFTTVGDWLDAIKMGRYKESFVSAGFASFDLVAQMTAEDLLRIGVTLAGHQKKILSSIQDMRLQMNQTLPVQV
# [5] = biological target: T3, Ephrin type-B receptor 3 (Homo sapiens); details: at 10 µM
# [6] = biological target: T4, Ephrin type-B receptor 4 (Homo sapiens) (UniProt P54760); details: at 1 µM
# T4 sequence (whole entry): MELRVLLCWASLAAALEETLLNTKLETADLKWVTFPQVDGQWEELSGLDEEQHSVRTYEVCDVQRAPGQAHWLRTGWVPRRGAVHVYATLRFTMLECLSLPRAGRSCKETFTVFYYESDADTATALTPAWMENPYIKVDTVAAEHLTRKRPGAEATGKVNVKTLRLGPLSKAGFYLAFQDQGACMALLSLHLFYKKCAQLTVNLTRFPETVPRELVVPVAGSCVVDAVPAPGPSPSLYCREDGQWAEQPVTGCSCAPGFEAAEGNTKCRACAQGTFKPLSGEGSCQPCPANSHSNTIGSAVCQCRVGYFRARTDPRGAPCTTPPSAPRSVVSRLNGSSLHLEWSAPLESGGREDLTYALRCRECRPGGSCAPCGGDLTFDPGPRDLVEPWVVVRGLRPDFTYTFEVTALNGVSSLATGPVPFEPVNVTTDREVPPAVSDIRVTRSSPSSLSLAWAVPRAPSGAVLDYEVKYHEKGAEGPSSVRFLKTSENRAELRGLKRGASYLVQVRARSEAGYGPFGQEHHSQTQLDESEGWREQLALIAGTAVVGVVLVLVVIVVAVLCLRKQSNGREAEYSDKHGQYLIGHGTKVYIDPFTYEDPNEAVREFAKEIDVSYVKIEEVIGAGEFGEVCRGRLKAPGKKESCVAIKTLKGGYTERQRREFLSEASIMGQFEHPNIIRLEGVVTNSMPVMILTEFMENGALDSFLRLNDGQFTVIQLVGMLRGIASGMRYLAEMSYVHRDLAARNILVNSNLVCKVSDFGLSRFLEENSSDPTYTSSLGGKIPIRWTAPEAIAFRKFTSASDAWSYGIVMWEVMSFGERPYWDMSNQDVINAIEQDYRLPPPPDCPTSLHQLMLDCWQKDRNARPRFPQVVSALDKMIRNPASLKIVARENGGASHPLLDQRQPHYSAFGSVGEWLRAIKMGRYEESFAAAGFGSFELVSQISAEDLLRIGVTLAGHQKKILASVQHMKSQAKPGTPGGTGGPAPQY
# [7] = biological target: T4, Ephrin type-B receptor 4 (Homo sapiens); details: at 10 µM
# [8] = biological target: Receptor tyrosine-protein kinase erbB-4 (Homo sapiens) (UniProt Q15303); details: at 1 µM
# Chain of Receptor tyrosine-protein kinase erbB-4 (Homo sapiens) (Q15303 whole entry): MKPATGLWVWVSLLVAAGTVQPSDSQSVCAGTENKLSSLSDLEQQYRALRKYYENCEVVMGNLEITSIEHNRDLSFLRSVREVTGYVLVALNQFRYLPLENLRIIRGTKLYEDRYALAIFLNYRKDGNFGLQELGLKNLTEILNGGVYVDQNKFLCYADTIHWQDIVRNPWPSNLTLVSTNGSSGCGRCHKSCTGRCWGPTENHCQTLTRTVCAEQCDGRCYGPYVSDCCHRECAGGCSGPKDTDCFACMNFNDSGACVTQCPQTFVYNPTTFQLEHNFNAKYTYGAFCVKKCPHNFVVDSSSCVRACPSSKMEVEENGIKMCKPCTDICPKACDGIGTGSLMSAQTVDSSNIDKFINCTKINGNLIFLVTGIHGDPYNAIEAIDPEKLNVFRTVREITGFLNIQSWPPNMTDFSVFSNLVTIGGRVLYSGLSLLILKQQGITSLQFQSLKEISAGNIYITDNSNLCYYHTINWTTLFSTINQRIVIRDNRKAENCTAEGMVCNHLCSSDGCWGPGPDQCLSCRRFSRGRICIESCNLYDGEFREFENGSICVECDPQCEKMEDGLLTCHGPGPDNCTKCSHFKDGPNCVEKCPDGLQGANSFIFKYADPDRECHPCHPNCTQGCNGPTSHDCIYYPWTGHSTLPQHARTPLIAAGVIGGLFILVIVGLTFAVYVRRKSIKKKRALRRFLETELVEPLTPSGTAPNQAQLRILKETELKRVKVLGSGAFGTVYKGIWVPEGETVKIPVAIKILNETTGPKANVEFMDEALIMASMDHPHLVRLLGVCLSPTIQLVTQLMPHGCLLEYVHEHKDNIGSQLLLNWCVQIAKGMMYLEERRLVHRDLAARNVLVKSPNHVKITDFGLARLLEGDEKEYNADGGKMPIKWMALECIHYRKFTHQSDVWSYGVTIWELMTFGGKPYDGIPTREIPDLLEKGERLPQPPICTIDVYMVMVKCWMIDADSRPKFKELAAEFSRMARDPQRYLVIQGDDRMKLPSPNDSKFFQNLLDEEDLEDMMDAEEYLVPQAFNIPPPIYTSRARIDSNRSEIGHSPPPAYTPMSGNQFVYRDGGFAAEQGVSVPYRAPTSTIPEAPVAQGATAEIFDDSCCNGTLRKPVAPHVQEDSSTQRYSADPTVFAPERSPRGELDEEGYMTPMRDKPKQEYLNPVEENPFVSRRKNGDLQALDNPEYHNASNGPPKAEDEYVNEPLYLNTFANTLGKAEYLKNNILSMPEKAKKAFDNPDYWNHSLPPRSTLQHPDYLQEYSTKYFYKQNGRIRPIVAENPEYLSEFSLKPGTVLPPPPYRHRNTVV
# [9] = biological target: Receptor tyrosine-protein kinase erbB-4 (Homo sapiens) (UniProt Q15303); details: at 10 µM
# [10] = biological target: Focal adhesion kinase 1 (Homo sapiens) (UniProt Q05397); details: at 1 µM
# Chain of Focal adhesion kinase 1 (Homo sapiens) (Q05397 2-1052 limits assumed): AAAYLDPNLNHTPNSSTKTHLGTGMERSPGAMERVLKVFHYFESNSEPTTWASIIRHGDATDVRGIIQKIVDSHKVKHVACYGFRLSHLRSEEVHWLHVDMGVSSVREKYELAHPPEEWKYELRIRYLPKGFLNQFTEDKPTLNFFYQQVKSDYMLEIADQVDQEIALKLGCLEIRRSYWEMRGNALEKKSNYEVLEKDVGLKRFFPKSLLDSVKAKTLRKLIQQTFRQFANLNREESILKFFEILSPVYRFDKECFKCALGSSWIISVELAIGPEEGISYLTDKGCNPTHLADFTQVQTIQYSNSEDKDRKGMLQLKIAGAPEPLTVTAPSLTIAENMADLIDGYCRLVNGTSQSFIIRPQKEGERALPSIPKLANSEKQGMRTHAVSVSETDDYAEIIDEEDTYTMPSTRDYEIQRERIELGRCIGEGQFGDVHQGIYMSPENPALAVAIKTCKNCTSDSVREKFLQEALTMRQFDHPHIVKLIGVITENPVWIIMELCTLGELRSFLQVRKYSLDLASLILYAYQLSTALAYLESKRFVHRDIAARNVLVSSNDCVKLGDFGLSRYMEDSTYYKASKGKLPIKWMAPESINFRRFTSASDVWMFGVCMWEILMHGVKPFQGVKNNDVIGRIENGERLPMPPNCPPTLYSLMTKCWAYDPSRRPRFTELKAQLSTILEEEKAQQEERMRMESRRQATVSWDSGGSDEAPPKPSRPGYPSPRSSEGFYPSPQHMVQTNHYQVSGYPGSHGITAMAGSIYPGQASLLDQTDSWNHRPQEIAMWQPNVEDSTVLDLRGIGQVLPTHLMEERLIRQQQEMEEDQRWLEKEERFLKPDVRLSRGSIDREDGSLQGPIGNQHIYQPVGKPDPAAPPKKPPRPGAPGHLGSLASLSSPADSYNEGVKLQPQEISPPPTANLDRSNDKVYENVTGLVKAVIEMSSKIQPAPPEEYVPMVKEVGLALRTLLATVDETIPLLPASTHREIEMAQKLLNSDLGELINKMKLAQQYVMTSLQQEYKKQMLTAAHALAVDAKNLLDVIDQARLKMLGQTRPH
compound,measurement,setting,value
COC(=O)[C@@]1(O)C[C@H]2O[C@]1(C)n1c3ccccc3c3c4c(c5c6ccccc6n2c5c31)C(=O)NC4,residual activity,[1],4%
same,residual activity,[2],114%
same,residual activity,[3],55%
same,residual activity,[4],110% (inactive)
same,residual activity,[5],100%
same,residual activity,[6],71%
same,residual activity,[7],22%
same,residual activity,[8],64%
same,residual activity,[9],19%
same,residual activity,[10],39%

# From ChEMBL document CHEMBL2218924, “A broad activity screen in support of a chemogenomic map for kinase signalling research and drug discovery” (Biochem J, 2013)
